Source: PubChem BioAssay
IEC-6 tox-1 = IEC-6 cytotoxicity, counter-screen for KLF5 inhibitors; AID 1825; inhibition, % at 5 µM; 290,000 tested, 0.78% active; luminescence viability; in the data active means inhibition above about 22%;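 further: 0% = plate median of test compound wells and 100% = cytotoxic reference compound wells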
GPR7 antag = human neuropeptides B/W receptor 1 antagonism; GPR7-expressing cells, fluorescence antagonist assay; P48145; 290,000 tested, 1.1% active; inhibition, % at 4.4 µM; in the data active means inhibition above about 16%, passing the limit was not always enough;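 further: cells stimulated with the agonist NPW; 0% = agonist with vehicle and 100% = vehicle without agonist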
Target sequence (P48145 whole entry, looked up): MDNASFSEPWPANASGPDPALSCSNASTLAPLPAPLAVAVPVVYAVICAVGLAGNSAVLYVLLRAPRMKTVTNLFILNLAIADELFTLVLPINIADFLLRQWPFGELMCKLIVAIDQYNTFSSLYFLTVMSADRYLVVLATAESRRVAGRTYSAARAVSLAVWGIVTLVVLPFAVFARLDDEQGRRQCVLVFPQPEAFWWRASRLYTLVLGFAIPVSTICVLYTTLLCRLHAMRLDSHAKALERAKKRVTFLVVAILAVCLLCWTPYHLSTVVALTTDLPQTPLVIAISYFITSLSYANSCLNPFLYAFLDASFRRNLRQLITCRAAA
BaF3 parental = counter-screen for JAK2V617F inhibitors: parental Ba/F3 viability inhibitors. CellTiter-Glo ATP luminescence. inhibition, % at 5.6 µM. 220,000 tested, 1.1% active. AID 1486;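 active means inhibition above a per-campaign cutoff, the mean inhibition of all tested compounds plus 3 SD, cut at about 27% in these data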;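 further: 0% = DMSO wells and 100% = JAK Inhibitor I control wells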
Ba/F3 V617F tox = reduce viability of Ba/F3 cells dependent on JAK2V617F; Ba/F3 EpoR-JAK2V617F viability, ATP luminescence; inhibition, % at 5.6 µM; 220,000 tested, 1.1% active;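 active means inhibition above the campaign mean plus 3 SD over all tested compounds, cut at about 24% in these data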;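 further: cytokine-independent growth of Ba/F3 cells driven by EpoR plus mutant JAK2; 0% = DMSO-treated cells and 100% = JAK inhibitor I control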
KLF5 inhibitor = kruppel-like factor 5 inhibition. DLD-1 KLF5 promoter-luciferase reporter, luminescence. inhibition, % at 5 µM. 290,000 tested, 0.23% active. AID 1700;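 active means inhibition above a per-plate limit of that plate's mean compound inhibition plus 3 SD, cut at about 60% in these data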;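 further: 0% = DMSO wells and 100% = LY294002 at 200 µM; higher means less KLF5 promoter-driven luciferase light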
DNA FID counter = displaces DNA intercalator in HCV helicase counter-screen. DNA fluorescent intercalator displacement, fluorescence. inhibition, % at 7.9 µM. 290,000 tested, 0.17% active; in the data active means inhibition above about 37%;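 further: 0% = vehicle and 100% = reference compound; higher means more ethidium bromide displaced from hairpin DNA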
KLF5 inh confirm = KLF5 inhibition, confirmation assay. shares compounds with KLF5 inhibitor. DLD-1 KLF5 promoter firefly luciferase reporter, luminescence. inhibition, % at 4 µM. 610 tested, 79% active. AID 1834;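 active means inhibition above a set limit taken from the earlier primary screen, cut at about 63% in these data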;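 further: 0% = DMSO wells and 100% = LY294002 at 200 µM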
IEC-6 tox-2 = kills rat IEC-6 cells in KLF5 counter-screen. shares compounds with KLF5 inhibitor. IEC-6 rat intestinal cells, viability luminescence. inhibition, % at 4 µM. 610 tested, 56% active. AID 1905; in the data active means inhibition above about 23%;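 further: cells exposed to compounds for 48 hours before viability read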
Starred values were filed as active, the others as inactive. Shown are actives, neighbours in structure and some others; about 2.6% of the full set was active somewhere.

How did O=C(Nc1nc2cc3c(cc2s1)OCO3)C1=COCCO1 do in these assays?
IEC-6 tox-1: 21.1; GPR7 antag: -1.8; BaF3 parental: 14.6; Ba/F3 V617F tox: 11.4; KLF5 inhibitor: 77.8*; DNA FID counter: -4.2; KLF5 inh confirm: 49.2; IEC-6 tox-2: 12.1

What do the screens show for `COc1ccc(Cc2nnc(N/N=C/c3ccc(O)cc3)[nH]c2=O)cc1OC`?
IEC-6 tox-1: -2.6; GPR7 antag: -4.1; BaF3 parental: 3.9; Ba/F3 V617F tox: -5.0; KLF5 inhibitor: 65.5*; DNA FID counter: -7.6; KLF5 inh confirm: 106.2*; IEC-6 tox-2: 11.8

What do the screens show for `COc1ccc(OC)c(Nc2nc(=O)c3cccnc3s2)c1`?
IEC-6 tox-1: -0.5; GPR7 antag: 2.0; BaF3 parental: 2.9; Ba/F3 V617F tox: 1.0; KLF5 inhibitor: 75.3*; DNA FID counter: -7.5; KLF5 inh confirm: 65.3*; IEC-6 tox-2: -2.6

What do the screens show for `Cc1ccc(NC(=O)C2COc3ccccc3O2)nc1` (configuration not stated)?
IEC-6 tox-1: -5.7; GPR7 antag: -1.0; BaF3 parental: 4.3; Ba/F3 V617F tox: -0.7; KLF5 inhibitor: -91.7; DNA FID counter: -3.6

How did Cc1nc(SCC(=O)Nc2nc3ccccc3s2)c(C#N)c(C)c1C do in these assays?
IEC-6 tox-1: 4.6; GPR7 antag: -9.7; BaF3 parental: 8.8; Ba/F3 V617F tox: 0.8; KLF5 inhibitor: 96.3*; DNA FID counter: -6.6; KLF5 inh confirm: 108.0*; IEC-6 tox-2: 27.2*

What do the screens show for `COc1cc(C(=O)c2cocc2C(=O)c2ccc3c(c2)OCO3)cc(OC)c1OC`?
IEC-6 tox-1: 77.4*; GPR7 antag: 16.9; BaF3 parental: 77.8*; Ba/F3 V617F tox: 71.3*; KLF5 inhibitor: 63.1*; DNA FID counter: -14.2; KLF5 inh confirm: 76.0*; IEC-6 tox-2: 53.7*

How did CC1=C(C(N)=O)C(c2ccccc2)n2nc(-c3cccs3)nc2N1 (configuration not stated) do in these assays?
IEC-6 tox-1: 3.3; GPR7 antag: 17.8; BaF3 parental: -1.0; Ba/F3 V617F tox: -4.2; KLF5 inhibitor: -8.4; DNA FID counter: 1.1

Results for O=[N+]([O-])c1ccc(O)c(/C=N/Nc2ccccn2)c1 ?
IEC-6 tox-1: 5.0; GPR7 antag: -2.0; BaF3 parental: 34.2*; Ba/F3 V617F tox: 68.0*; KLF5 inhibitor: 65.5*; DNA FID counter: 8.9; KLF5 inh confirm: 57.9; IEC-6 tox-2: 54.0*

What do the screens show for `COc1ccc(/C=C/c2nc3ccccc3n2C)cc1`?
IEC-6 tox-1: 11.5; GPR7 antag: -1.8; BaF3 parental: 30.8*; Ba/F3 V617F tox: 26.0*; KLF5 inhibitor: 67.5*; DNA FID counter: -7.9; KLF5 inh confirm: 95.5*; IEC-6 tox-2: 33.6*

What do the screens show for `CN1CCC(N(C)CC(=O)Nc2ccc3c(c2)OC(F)(F)O3)CC1`?
IEC-6 tox-1: -3.5; GPR7 antag: -7.1; BaF3 parental: 3.1; Ba/F3 V617F tox: -1.8; KLF5 inhibitor: -10.0; DNA FID counter: 12.5

How did Oc1c(Br)cc(Br)cc1/C=N/Nc1ccc(Cl)nn1 do in these assays?
IEC-6 tox-1: -4.3; GPR7 antag: -7.5; KLF5 inhibitor: 101.8*; DNA FID counter: -5.2; KLF5 inh confirm: 36.0; IEC-6 tox-2: -4.3

What do the screens show for `Cc1[nH]n(-c2ccc(Cl)cc2)c(=O)c1C=Nc1ccc(S(=O)(=O)N2CCOCC2)cc1`?
IEC-6 tox-1: -0.8; GPR7 antag: -20.8; BaF3 parental: 4.6; Ba/F3 V617F tox: -0.4; KLF5 inhibitor: -37.1; DNA FID counter: 0.9

Results for COc1cccc(/C=N/Nc2nccnc2Cl)c1O ?
IEC-6 tox-1: 6.9; GPR7 antag: 11.1; BaF3 parental: 94.5*; Ba/F3 V617F tox: 94.8*; KLF5 inhibitor: 104.0*; DNA FID counter: -5.7; KLF5 inh confirm: 90.0*; IEC-6 tox-2: -4.0

How did CCCC(=O)NC(c1ccc(Cl)cc1Cl)c1ccc2cccnc2c1O (configuration not stated) do in these assays?
IEC-6 tox-1: 19.0; GPR7 antag: -6.3; KLF5 inhibitor: 82.3*; DNA FID counter: -25.2; KLF5 inh confirm: 81.7*; IEC-6 tox-2: 52.9*

What do the screens show for `CC(C)(C)c1ccc(C(=O)Nc2sc3c(c2C(=O)O)CCC3)cc1`?
IEC-6 tox-1: 6.0; GPR7 antag: -1.9; BaF3 parental: 10.7; Ba/F3 V617F tox: 7.7; KLF5 inhibitor: 78.5*; DNA FID counter: 3.8; KLF5 inh confirm: 74.6*; IEC-6 tox-2: -1.9

What do the screens show for `Oc1c(Cl)cc(CN2CCCCC2)c2cccnc12`?
IEC-6 tox-1: 7.0; GPR7 antag: 3.8; KLF5 inhibitor: 97.9*; DNA FID counter: -6.4; KLF5 inh confirm: 92.3*; IEC-6 tox-2: 11.7

Results for COc1ccc(Nc2nc3ccc(C)cc3cc2C#N)c(OC)c1 ?
IEC-6 tox-1: 4.2; GPR7 antag: -14.5; BaF3 parental: 1.5; Ba/F3 V617F tox: -1.9; KLF5 inhibitor: -15.7; DNA FID counter: -4.9

How did O=C(Nc1ncc([N+](=O)[O-])s1)c1ccc2c(c1)OCO2 do in these assays?
IEC-6 tox-1: 12.3; GPR7 antag: -13.5; KLF5 inhibitor: 76.3*; DNA FID counter: 8.8; KLF5 inh confirm: 55.2; IEC-6 tox-2: 35.5*

What do the screens show for `CCCC(=O)NC(c1ccccc1OC)c1ccc2cccnc2c1O` (configuration not stated)?
IEC-6 tox-1: 100.8*; GPR7 antag: -10.4; BaF3 parental: 100.8*; Ba/F3 V617F tox: 102.0*; KLF5 inhibitor: 90.7*; DNA FID counter: -27.8; KLF5 inh confirm: 96.9*; IEC-6 tox-2: 46.8*

How did COc1ccc(CNC(=O)Cn2nc([N+](=O)[O-])c(Br)c2C)cc1 do in these assays?
IEC-6 tox-1: -7.1; GPR7 antag: -13.7; KLF5 inhibitor: -27.2; DNA FID counter: 6.5

Results for COc1ccc(/C=C/c2nc3ccccc3c(=O)o2)cc1 ?
IEC-6 tox-1: 7.6; GPR7 antag: -11.9; KLF5 inhibitor: 71.0*; DNA FID counter: -33.2; KLF5 inh confirm: 55.1; IEC-6 tox-2: 2.0

What do the screens show for `COc1cc(CN2CCN(C(=O)c3ccc(-c4ccccc4)cc3)CC2)cc(OC)c1OC`?
IEC-6 tox-1: -1.3; GPR7 antag: -8.2; BaF3 parental: 4.7; Ba/F3 V617F tox: -1.1; KLF5 inhibitor: -26.2; DNA FID counter: -13.7

How did Cc1cccc2cc(/C=N/NC(=O)c3ccncc3)c(Cl)nc12 do in these assays?
IEC-6 tox-1: 8.5; GPR7 antag: 0.2; BaF3 parental: -3.5; Ba/F3 V617F tox: -1.7; KLF5 inhibitor: -7.0; DNA FID counter: -10.3

Results for CN=c1scc(-c2ccc([N+](=O)[O-])cc2)n1/N=C/c1ccco1 ?
IEC-6 tox-1: -4.0; GPR7 antag: -3.3; BaF3 parental: 7.8; Ba/F3 V617F tox: 1.4; KLF5 inhibitor: -117.2; DNA FID counter: -0.3

How did O=C(Nc1cccnc1)c1cccc(S(=O)(=O)N2CCc3ccccc32)c1 do in these assays?
IEC-6 tox-1: -0.6; GPR7 antag: -2.4; BaF3 parental: 2.5; Ba/F3 V617F tox: 1.1; KLF5 inhibitor: -12.6; DNA FID counter: -9.4
